# Reference: PubChem BioAssay (EPA / NIEHS)
# The source holds several records for some structures; these can differ, active in one and inactive in another. Active and inactive are the calls of the source. How the source made its calls: active means hit-call score of the fitted dose curve at least 0.9, where 1 is the maximum; inactive means score below 0.9.
# Read-out: Monokine induced gamma interferon (MIG), CXCL9 (gene 4283)
# Experiment: BSK_SAg_MIG: BioMAP Diversity Plus: SAg Assay for Monokine induced gamma interferon (MIG) Biomarker Activity (AID 2283092)
# Settings: primary human HUVEC with PBMC; actives raise or lower the signal
# Experimental: BSK_SAg is a cell-based, multiplexed-readout assay that uses umbilical vein endothelium and peripheral blood mononuclear cells, a human vascular primary cell co-culture, with measurements taken at 24 hours after chemical dosing in a 96-well plate.BSK_SAg_MIG is an assay component measured in the BSK_SAg assay. It measures MIG antibody related to regulation of gene expression using ELISA technology.Data from the assay component BSK_SAg_MIG was analyzed into 1 assay endpoint. This assay endpoint, BSK_SAg_MIG, was analyzed with bidirectional fitting relative to DMSO as the negative control and baseline of activity. Using a type of binding reporter, gain or loss-of-signal activity can be used to understand changes in the signaling as they relate to the gene CXCL9. Furthermore, this assay endpoint can be referred to as a primary readout, because this assay has produced multiple assay endpoints where this one serves a signaling function. To generalize the intended target to other relatable targets, this assay endpoint is annotated to the cytokine intended target family, where the subfamily is chemotactic factor.
# The levels of cell surface (or secreted, indicated by the prefix "s") biomarker endpoints were measured by ELISA. Overt cytotoxicity to cells in confluent adherent cultures (all systems other than the BT system) was assessed by measuring total protein levels using sulforhodamine B (SRB) staining in parallel cultures at the time of biomarker measurements, indicated as SRB endpoints. For proliferation assays for adherent cell types, individual cell types are cultured at sub-confluence and relative cell numbers quantified by SRB staining at time points optimized for each system (48 h: 3C and CASM3C systems; 72 h: BT and HDF3CGF systems; 96 h: SAg system). SRB was performed by staining cells with 0.1% SRB after fixation with 10% TCA and reading wells at 560 nm.Viability and proliferation of PBMC (T cells) was quantified by Alamar Blue reduction for the SAg and BT systems. For PBMC viability (referred to as PBMC Cytotoxicity within the assay endpoint names), cells were plated (75,000/well in a 96-well plate) and then chemical samples added for 1 h before addition of activators, SEB and TSST-1 (20 ng/mL final concentration each). Cells were incubated for 90 h. Then, Alamar Blue (20 uL/well) (Invitrogen, Cat DAL1100) was added for 6 h, and the plates were read with a fluorescence microplate reader at 546/580 nm (excitation/emission). For PBMC proliferation, cells were plated and activated as above but incubated for only 16 h prior to addition of Alamar Blue. Plates were read after 6 h.
SMILES,outcome,AC50
CC1(C)Cc2cccc(O)c2O1,inactive,
O=C(O)C(F)(F)C(F)(F)C(F)(F)C(F)(F)C(F)(F)C(F)(F)C(F)(F)C(F)(F)C(F)(F)C(F)(F)F,inactive,34.9 µM (active)
CCC(=O)C(CC(C)N(C)C)(c1ccccc1)c1ccccc1 (stereo not given),inactive,
Oc1cccc2cccnc12,inactive,
CC12CC1(C)C(=O)N(c1cc(Cl)cc(Cl)c1)C2=O (stereo not given),inactive,
O=C(O)CCC(F)(C(F)(F)F)C(F)(F)F,inactive,
O=[N+]([O-])c1ccc2c3c(cccc13)CC2,inactive,
O=C1C2(Cl)C3(Cl)C4(Cl)C(Cl)(Cl)C5(Cl)C3(Cl)C1(Cl)C5(Cl)C24Cl (stereo not given),,10.6 µM (active)
CCOC(=O)/C=C(C)/C=C/C[C@@H](C)CCCC(C)C,inactive,
CCOP(=S)(OCC)SCCS(=O)(=O)CC,inactive,
CC(=O)OC(c1ccccc1)C(Cl)(Cl)Cl (stereo not given),inactive,
CC(C)(c1ccccc1)c1ccc(O)c(C(C)(C)c2ccccc2)c1,,11.4 µM (active)
CCCCC(CC)CO[N+](=O)[O-] (stereo not given),inactive,
Nc1ccc(-c2ccc(N)c(Cl)c2)cc1Cl,inactive,
O=S(=O)(c1ccc(Cl)cc1)c1ccc(Cl)cc1,inactive,
COc1cc(OC)nc(NC(=O)NS(=O)(=O)c2ncccc2C(=O)N(C)C)n1,inactive,
CCSC(C)CC1CC(=O)C(C(CC)=NOC/C=C/Cl)=C(O)C1 (stereo not given),inactive,
COP(=S)(OC)Oc1ccc(Sc2ccc(OP(=S)(OC)OC)cc2)cc1,inactive,
O=c1[nH]c(=O)[nH]c(=O)[nH]1,inactive,
CCOP(=S)(OCC)Oc1ccc(S(C)=O)cc1 (stereo not given),inactive,

SMILES,outcome,AC50
ClC1(Cl)C2(Cl)C3(Cl)C4(Cl)C(Cl)(Cl)C5(Cl)C3(Cl)C1(Cl)C5(Cl)C24Cl (stereo not given),inactive,
CCOP(=S)(OCC)Oc1nc(Cl)c(Cl)cc1Cl,inactive,
Cc1ccccc1N,inactive,
CCOP(=S)(OCC)SCSP(=S)(OCC)OCC,inactive,
CC(C)(OO)c1ccccc1,inactive,
Nc1ncc([N+](=O)[O-])s1,inactive,
C[C@]12CCC(=O)C[C@@H]1CC[C@@H]1[C@@H]2CC[C@]2(C)[C@@H](O)CC[C@@H]12,inactive,
ClC(Cl)=C(Cl)C(Cl)=C(Cl)Cl,inactive,
Oc1ccc(-c2ccccc2)cc1,inactive,
O=C(OC1CCCCC1)c1ccccc1C(=O)OC1CCCCC1,,29.8 µM (active)
CCN1CCC2(CC1)COc1cc3c(cc12)N(C(=O)c1ccc(-c2ccc(-c4nnc(C)o4)cc2C)cc1)CC3,,30.8 µM (active)
C=C(C)C(=O)[O][Sn]([CH2]CCC)([CH2]CCC)[CH2]CCC,,0.148 µM (active)
O=C(Nc1ccc2[nH]ccc2c1)c1cc2cc(F)ccc2n1Cc1cccc(F)c1,,12.7 µM (active)
CCC(C)(C)c1ccc(O)c(C(C)(C)CC)c1,,20.8 µM (active)
ClC1=C(Cl)[C@]2(Cl)[C@H]3[C@H]([C@H]4C=C[C@H]3C4)[C@@]1(Cl)C2(Cl)Cl,inactive,
CC(=O)[O][Hg][c]1ccccc1,,1.78 µM (active)
COC(=O)Cc1ccccc1,inactive,
O=C(O)C(Cl)(Cl)Cl,inactive,
COC[C@H](C)N(C(=O)CCl)c1c(C)csc1C,inactive,
